# Screening data: PubChem BioAssay, National Center for Advancing Translational Sciences (NCATS)
# VP16 counter: VP16 counterscreen qHTS for inhibitors of ROR gamma transcriptional activity | Drosophila S2 Gal4-VP16 UAS-luciferase, luminescence, 20 h | Potency, µM (highest dose often 53.6 µM), without a hit: top-dose activity, negative = inhibition, usual class: inhibitors | hit rate 3.5% among 310,000 | AID 2546, 2010;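 also: Gal4-VP16 expression switched on by copper sulfate through the metallothionein promoter; potency is read from the fitted curve at half-maximal effect; % is scaled to controls: 0 for no effect and ±100 for the full control effect; nearly all actives have a fitted effect of over 50% in size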
# MCF10A rereplic: A quantitative high throughput screen for small molecules that induce DNA re-replication in MCF 10a normal breast cells; MCF 10A DNA re-replication, Hoechst nuclear intensity, 48 h; Potency, µM (doses to about 46.1 µM), for the others: at the highest dose activity, positive = re-replication, usual class: activators; hit rate 2.9% among 350,000; AID 624296, 2012; also: potency is read from the fitted curve at half-maximal effect; % of control where 0% means no effect; nearly all actives have a fitted effect of over 50% in size
# Chronic BCR inh: qHTS Assay to Find Inhibitors of Chronic Active B-Cell Receptor Signaling. ABC-DLBCL IkBa-CBG/CBR reporter, luminescence ratio, 4 h. Potency, µM (doses to about 46.1 µM), for the others: at the top dose activity change, negative = inhibition, usual class: inhibitors. hit rate 0.05% among 340,000. AID 493014, 2011; active = well fitted inhibition curve with a large enough effect in the signal ratio, with a control signal flat, not every such curve was filed as active; inconclusive = small, poorly fitted or top-dose-only effect, or effect the other way, or a change in a side signal; the % refers to the signal ratio;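 also: potency is read from the fitted curve at half-maximal effect; plate controls were basal doxycycline-induced cells for no effect and cells given 10 µM MG132 for full effect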
#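 Compounds up to 46 uM were incubated four hours with TMD8 cells whose green CBG68 luciferase is fused to IkappaBalpha; red CBR luminescence normalised the signal, and concentration-effect curves were fitted to fusion, red and ratio data.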
# SW480 rerep: A quantitative high throughput screen for small molecules that induce DNA re-replication in SW480 colon adenocarcinoma cells; SW480 DNA re-replication, Hoechst DNA content imaging, 48 h; Potency, µM (series often up to 46.1 µM), inactives show top-dose re-replication activation, usual class: activators; hit rate 1.8% among 340,000; AID 624297, 2012; also: potency is read from the fitted curve at half-maximal effect; % of control where 0% means no effect; nearly all actives have a fitted effect of over 55% in size
#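 First, 250 cells per well were seeded. Next, compound or vehicle (23 nL) was pinned in, plates sat 48 hr at 37 C. Finally Hoechst was added for 40 min before fluorescence scanning.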
# Giardia kill: Small Molecules that selectively kill Giardia lamblia: qHTS. Giardia lamblia trophozoite viability. activity change, % at 7.66 µM, hits read low. hit rate 0.15% among 340,000; in the data active = activity change below about -80%; inconclusive = between about -30% and that limit;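 also: parasites exposed to compound for two days anaerobically before the ATP read; % is scaled to controls: 0 for no effect and ±100 for the full control effect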
#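 Luminescence from cellular ATP indicates surviving trophozoites (100 cells/well) following 48 hrs anaerobic compound treatment at 37 deg C; signal develops 15-30 min at room temperature.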
# RORg inh: qHTS for inhibitors of ROR gamma transcriptional activity. Drosophila S2 Gal4-RORgamma UAS-luciferase reporter, 20 h. Nuclear receptor ROR-gamma (Mus musculus), P51450. hit rate 5.4% among 310,000. AID 2551, 2010. Potency, µM (top dose mostly 53.6 µM), without a hit: at the top dose activity change, negative = inhibition, actives largely listed as inhibitors; also: potency is read from the fitted curve at half-maximal effect; % is scaled to controls: 0 for no effect and ±100 for the full control effect; nearly all actives have a fitted effect of over 60% in size
# Target sequence (P51450 whole entry, looked up, the tested form may be a part): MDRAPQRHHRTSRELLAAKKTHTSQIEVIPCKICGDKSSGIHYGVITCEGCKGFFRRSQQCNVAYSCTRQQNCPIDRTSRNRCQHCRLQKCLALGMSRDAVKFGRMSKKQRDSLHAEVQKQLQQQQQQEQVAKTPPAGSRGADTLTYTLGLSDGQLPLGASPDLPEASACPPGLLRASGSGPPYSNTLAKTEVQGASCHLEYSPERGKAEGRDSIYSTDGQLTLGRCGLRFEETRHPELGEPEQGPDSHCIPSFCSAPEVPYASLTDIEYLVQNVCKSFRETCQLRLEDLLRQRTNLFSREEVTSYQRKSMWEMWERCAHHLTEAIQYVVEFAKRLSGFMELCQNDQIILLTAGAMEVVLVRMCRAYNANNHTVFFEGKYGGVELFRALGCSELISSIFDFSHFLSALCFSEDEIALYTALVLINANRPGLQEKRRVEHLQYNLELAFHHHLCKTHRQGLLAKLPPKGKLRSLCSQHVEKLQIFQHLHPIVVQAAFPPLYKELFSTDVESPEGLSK
#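 Drosophila S2 cells stably expressing Gal4-DBD/mouse RORγ fusion under metallothionein promoter plus UAS-luciferase; compound 1 h, then 700 uM CuSO4 induction for 20 h at ambient temperature; inhibition read as reduced luminescence.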
# Numbers without * were called inactive; ? = inconclusive; nt = not tested or not shown; [ ] = dose if it differs, or a comment. Shown are actives, neighbours in structure and some others; about 8.3% of the full set was active somewhere. Unless noted, calls follow the shape of the dose curve; as a rule, active = well fitted curve in the direction sought with a large enough effect; inconclusive = small, poorly fitted or top-dose-only effect, or another doubt; inactive = no such curve, though single readings can be large; an effect the other way counts as inactive or inconclusive.
SMILES,VP16 counter,MCF10A rereplic,Chronic BCR inh,SW480 rerep,Giardia kill,RORg inh
Cc1ccc(/C=C/C(=O)c2ccccc(=O)c2O)cc1C,3.5µM*,21µM*,?,?,-2,2.8µM*
CCOc1cc(/C=C2\COc3ccccc3C2=O)cc(Br)c1OCC(=O)N(C)C,20µM*,?,?,?,-13,?
Cc1ccc(O)c(NC(=S)NC(=O)c2ccc(-c3ccc(Cl)cc3)o2)c1,nt,6.5µM*,nt,26%,24,nt
CCOc1ccc(/C=N/Nc2cc(N3CCOCC3)nc(C)n2)c(O)c1,11µM*,?,3%,?,-4,7.1µM*
COc1ccc(C(=O)N/N=C/c2ccccc2OC(=O)c2ccccc2)cc1,5µM*,?,?,?,-13,3.5µM*
CCOC(=O)c1c(-c2ccccc2)nc2ccc(C)cn12,-1%,16%,10%,-7%,15,?
Cc1cc(NC(=O)CSc2nc3c(c(=O)n2-c2ccc(Br)cc2)SCC3)no1,4%,8.2µM*,-4%,?,20,-46%
COc1ccc2nc(-c3ccccc3)cc(C(=O)OCC(=O)NC3CC3)c2c1,nt,0%,-20%,?,-10,nt
Cc1ccccc1C(=O)N=c1c(C#N)cc2c(=O)n3cccc(C)c3nc2n1Cc1ccco1,-11%,nt,?,nt,nt,3%
Cc1cc(C(=O)COC(=O)COc2ccccc2C#N)c(C)n1CC1CCCO1 (configuration not stated),nt,0%,2%,-5%,-15,nt
COC(=O)c1ccc(Oc2c(Cl)cccc2[N+](=O)[O-])cc1,-28%,2%,?,-1%,-11,7.9µM*
Cc1cc2[nH]c(=O)c(=O)[nH]c2cc1S(=O)(=O)NC1CCCCC1C (configuration not stated),?,6%,0%,-1%,15,-43%
COC(=O)C1=CN(c2ccc(F)cc2)C=C(C(=O)OC)C1c1cccc([N+](=O)[O-])c1,6%,2%,?,25%,-10,27%
CCOc1ccc2nc(NS(=O)(=O)c3ccc(NC(C)=O)cc3)sc2c1,3%,14%,?,-1%,10,?
Cc1nonc1CN(C)C(=O)CC1C(=O)NCCN1Cc1ccc(F)c(F)c1 (configuration not stated),21%,0%,21%,-10%,?,-20%
CCOC(=O)NC(=O)c1cn(-c2ccc(OC)cc2)c(=O)[nH]c1=O,1%,-2%,?,-4%,-8,0%
C/C(Cn1nc([N+](=O)[O-])cc1C)=N\NC(=O)c1cccc(Br)c1,?,-1%,?,-2%,-2,13µM*
Cc1ccc(-n2c(C)cc(C(=O)CN3CCOCC3)c2C)cc1C,-6%,12%,0%,-49%[9.22 µM],5,?
CC(C)(C)N1C(=O)Cc2c1nc(N)c1c(N)nc(N3CCCCC3CO)c(C#N)c21 (configuration not stated),2%,15µM*,-12%,8%,-15,?
Cc1ccc(NC(=O)CC2OC(=O)c3ccccc32)cc1S(=O)(=O)N1CCOCC1 (configuration not stated),nt,1%,?,3%,19,nt
COc1cc2c(cc1OC)[C@H](Cc1ccc(O)cc1)NCC2,1%,16µM*,?,?,13,13%
COc1ccc(N2C(=O)CC(Sc3ncn[nH]3)C2=O)c(OC)c1 (configuration not stated),22µM*,2.3µM*,0%,7.3µM*,-2,3.2µM*
CCCCC/C=N/NC(=O)c1[nH]c2ccc([N+](=O)[O-])cc2c1C,-10%,?,?,-8%,-3,?
